In PubChem BioAssay (NCATS):
Inconclusive results are not listed. The source made the active and inactive calls. Unless noted, calls come from the whole dose curve.

How the values were obtained:
[1] = Primary qHTS for inhibitors of nuclear receptor binding SET domain protein 2 (NSD2) in an isogenic RCH-ACV NSD2 p.E1099K mutant (9B) (AID 1645876; active = well fitted inhibition curve with a large enough effect; note: nearly all actives have a fitted effect of over 70% in size); conditions: RCH-ACV (leukaemia line) NSD2 E1099K (9B) viability, CellTiter-Glo, 72 h; series mostly up to 44.9 µM
[2] = qHTS drug screen for cell cycle checkpoint inhibitors in PARPi-resistant BRCA-mutant ovarian cancer cell lines. (AID 1963452); conditions: PEO1/OlaR viability, CellTiter-Glo luminescence, 96 h; for Z-AUC: stronger effect = lower value
In short: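 PEO1, PEO4 and PEO1/OlaR ovarian cancer cells, 600 per well, exposed 96 h at 37C to a dilution series. Viability read by CellTiter-Glo luminescence, normalized to DMSO and empty wells; activity summarized as Z-AUC.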
Potency is the fitted concentration of half-maximal effect.

SMILES	Potency [1]	Z-AUC ([2]; PEO1 parental Z-AUC)	Z-AUC ([2]; PEO4 Z-AUC)	Z-AUC [2]	Potency [2]
COC(=O)[C@]12CCC(C)(C)C[C@H]1[C@H]1C(=O)C=C3[C@@]4(C)C=C(C#N)C(=O)C(C)(C)[C@@H]4CC[C@@]3(C)[C@]1(C)CC2	8.33 µM (active)	-0.983	-1.45	0.111 (inactive)	–
CC1(C)CC[C@]2(NC(=O)C(C)(F)F)CC[C@]3(C)[C@H](C(=O)C=C4[C@@]5(C)C=C(C#N)C(=O)C(C)(C)[C@@H]5CC[C@]43C)[C@@H]2C1	9.34 µM (active)	-1.7	-2.21	–	1.38 µM (active)
